By AC50 is commonly meant the midpoint of the concentration-response curve, whichever way the signal moves.

Each structure is given as a SMILES string. About 5,700 (36%) of roughly 16,000 compounds were called active. Not shown: some 24% with an inconclusive outcome. This is one part of the list. Unmarked numbers belong to inactive results. Calls follow the shape of the dose curve; as a rule, active = well fitted curve in the direction sought with a large enough effect; inconclusive = small, poorly fitted or top-dose-only effect, or effect the other way; inactive = no such curve, though single readings can be large or run the other way.
% is scaled to controls: 0 for no effect and ±100 for the full control effect.

The target in the assay is Cytochrome P450 1A2 (Homo sapiens) (UniProt P05177). Nature of the assay: Cytochrome panel assay with activity outcomes. The settings on record: recombinant CYP, pro-luciferin dealkylation, luminescence, p450-cyp1a2; series mostly up to 57.1 µM.
Sequence of Cytochrome P450 1A2 (Homo sapiens) (P05177 whole entry, looked up): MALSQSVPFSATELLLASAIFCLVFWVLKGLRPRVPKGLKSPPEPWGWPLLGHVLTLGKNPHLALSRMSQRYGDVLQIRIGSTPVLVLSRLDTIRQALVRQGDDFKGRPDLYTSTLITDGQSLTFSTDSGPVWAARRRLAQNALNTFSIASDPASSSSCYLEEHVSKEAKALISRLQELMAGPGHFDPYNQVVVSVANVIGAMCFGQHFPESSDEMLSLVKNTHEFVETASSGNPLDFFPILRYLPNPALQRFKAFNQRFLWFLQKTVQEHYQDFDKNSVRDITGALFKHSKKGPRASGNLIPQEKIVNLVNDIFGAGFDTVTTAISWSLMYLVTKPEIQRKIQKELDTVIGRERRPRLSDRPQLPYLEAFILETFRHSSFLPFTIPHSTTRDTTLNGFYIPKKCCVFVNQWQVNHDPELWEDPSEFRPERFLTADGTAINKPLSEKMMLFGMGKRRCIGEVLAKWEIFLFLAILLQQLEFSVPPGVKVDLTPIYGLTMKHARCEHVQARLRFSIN
For `CCNS(=O)(=O)c1ccc(NC(=O)c2cc(C(F)(F)F)nn2C)cc1`, the AC50 result was “inactive”.
On to `FC(F)(F)c1ccccc1-c1cc(NCc2ccccc2)ncn1`, for which the AC50 was 12.6 µM (active).
Still for that read-out and setting: to `CN(C)CCOC(=O)[C@@H](c1ccccc1)C1(O)CCCC1` belongs “inactive”; to `C=CC[N+]1(CC#CCOC(c2ccccc2)c2ccccc2)CCOCC1`, “inactive”; to `CC(C)CN1CCCC2(CCN(S(=O)(=O)c3ccccc3)CC2)C1`, “inactive”.
Still for that read-out and setting: to `O=C(NCc1ccccc1)c1ccc(S(=O)(=O)N2CCCc3ccccc32)cc1` belongs “inactive”.
Turning to `COc1cc([C@H]2c3cc4c(cc3[C@@H](O)[C@@H]3COC(=O)[C@H]23)OCO4)cc(OC)c1OC`, the AC50 result was “inactive”.
Regarding `COc1ccc(C(=O)n2nc(-c3ccccc3)nc2SC)cc1`, the concentration at half-maximal activity (AC50) is 0.562 µM (active).
Same read-out and setting: to `O=S(=O)(CC(O)COc1ccccc1Cl)c1ccccc1` (stereo not given) belongs 22.4 µM (active).
As for `O=C(O)CCC(O)=C1S(=O)(=O)OCCOS1(=O)=O`, the activity, negative = inhibition is -21.5% [at 11.4 µM].
As for `COC(=O)C/C=C\[C@H](C)[C@H](CO)NS(=O)(=O)c1ccc(C)cc1`, the activity, negative = inhibition was -2.78% [at 11.4 µM].
`Cc1ccc(C(=O)N/N=C\c2ccc[nH]2)cc1[N+](=O)[O-]`: the AC50 was 1.78 µM (active).
Turning to `COc1ccccc1CNC(=O)CSc1nc2nc(C)cc(C)n2n1`, the AC50 entry is “inactive”.
Regarding `COCc1nnc(NC(=O)CSc2ccc(C)cc2)s1`, the AC50 is 12.6 µM (active).
Consider `CCN1CCN(c2nc(-c3ccccn3)nc3ccccc23)CC1`, for which the AC50 is 11.2 µM (active).
With `N[C@H](C(=O)O)[C@@H](O)c1cnc[nH]1`, the activity, negative = inhibition is -2.61% [at 11.4 µM].
On to `COc1cc(OC)c2c(c1)C(=O)c1cc(OC)cc(OC)c1C2=O`, for which the AC50 was 2 µM (active).
The same measure, in the same setting: to `CCOC(OCC)P(=O)(O)CCCNCc1ccc(Cl)c(Cl)c1` belongs “inactive”; to `O=C(CN1CCN(Cc2ccccc2)CC1)c1ccc(Br)cc1`, “inactive”.
The same measure, in the same setting: to `Nc1nc(SCCc2ccccc2)c2[nH]cnc2n1` belongs 3.16 µM (active); to `CCC(=O)Nc1ccc(C(=O)CSc2nnc(-c3ccc(O)cc3)n2CC2CCCO2)cc1OC` (stereo not given), “inactive”.
For the molecule `C[N+](C)(CCCCCC[N+](C)(C)CCCN1C(=O)c2cccc3cccc(c23)C1=O)CCCN1C(=O)c2cccc3cccc(c23)C1=O`, the AC50 entry was “inactive”.
The same measure, in the same setting: to `CC(=O)c1cc(C#N)c(Oc2ccc(F)cc2)nc1C` belongs 2.24 µM (active).
For `COC(=O)C/C=C\[C@@H](C)[C@@H](/C=N\O[C@@H](C)c1cc(-c2c(C)cc(C)cc2C)no1)OC`, the activity, negative = inhibition is -3.54% [at 11.4 µM].
Take `CCOC(=O)CN(C(=O)CCC(=O)Nc1cc(C)on1)C(C(=O)NC1CCCC1)c1cccnc1` (stereo not given): the AC50 entry was “inactive”.
As for `C=C(C)COc1ccc2c(c1)CCC1C2CC[C@]2(C)C(=O)/C(=N/O)CC12` (stereo not given in full), the activity, negative = inhibition was -13.8% [at 11.4 µM].
In the case of `COc1cc(OC)c(OC)cc1C=NCC1(c2ccccc2)CCCC1`, the AC50 was 8.91 µM (active).
The same measure, in the same setting: to `COc1ccc(NC2=NC(=S)N(c3ccc(C)cc3)C23CCCCC3)cc1` belongs “inactive”.
Same read-out and setting: to `CC(=O)Nc1ccc(Nc2ncnc3c2cnn3-c2ccccc2)cc1` belongs “inactive”; to `CN1CCN(S(=O)(=O)c2ccc3[nH]cc(C(=O)O)c(=O)c3c2)CC1`, “inactive”.
On the same count and under the same terms, to `O=C(Nc1cccc(C(F)(F)F)c1)c1ccc(Cn2cc(Br)cn2)o1` belongs 2 µM (active); to `Cc1noc(C)c1C(=O)OCC(=O)NC(c1ccccc1)c1ccccc1`, “inactive”.
On to `COC(=O)[C@H](Cc1ccccc1)NC(=O)[C@@H](C)CO`, for which the activity, negative = inhibition is -9.35% [at 11.4 µM].
`CCn1nc(C)c(NC(=O)/C=C/c2cnn(C)c2C)c1C`: the AC50 result is “inactive”.
Consider `C[C@@H](C(=O)Nc1ccc2ccccc2c1)[C@H]1C[C@]1(C)[C@H](NC(=O)Oc1ccc(F)cc1)c1ccccc1`, for which the AC50 result was “inactive”.
Turning to `Nc1nc(=O)c2[nH]cnc2n1O`, the activity, negative = inhibition was -12.4% [at 11.4 µM].
In the case of `COCOc1cc(OC)ccc1C(=O)/C=C\c1ccc2c(c1)OCO2`, the activity, negative = inhibition was -3.69% [at 11.4 µM].
Regarding `c1ccc(-c2n[nH]c(-c3ccccc3)c2-c2nc3ccccc3[nH]2)cc1`, the AC50 is 8.91 µM (active).
On the same count and under the same terms, to `C=Cc1c(C)c2cc3[nH]c(cc4nc(cc5nc(cc1[nH]2)C(C)=C5CCC(=O)O)C(CCC(=O)O)=C4C)c(C)c3C=C` belongs 6.31 µM (active); to `CCN1CCN(C(=O)CCc2nc3ccccc3c(=O)[nH]2)CC1`, “inactive”; to `c1ccc2c(NC3CCNCC3)nc(-c3ccoc3)nc2c1`, 15.8 µM (active).
Same read-out and setting: to `Cc1ccc(C)n1N1C(=O)/C(=C\c2ccc(Cl)cc2)SC1=S` belongs 1.58 µM (active).
Turning to `COc1ccc(C2c3c(ncn(CCN4CCOCC4)c3=N)Oc3ccc4ccccc4c32)cc1OC` (stereo not given), the AC50 entry is “inactive”.
Still for that read-out and setting: to `Cc1ccc(C(=O)c2c[nH]c(C(=O)NCCCN3CCOCC3)c2)cc1` belongs “inactive”.
For the molecule `CCN(CC)CCN1C(=O)C(=O)/C(=C(/O)c2ccc(OC)cc2)C1c1cccs1` (stereo not given), the AC50 entry was “inactive”.
`c1ccc([C@@H]2CN3CCSC3=N2)cc1`: the AC50 entry is “inactive”.
With `O=C(Nc1cccc2cccnc12)[C@@H]1[C@@H](C(=O)O)[C@H]2CC[C@@H]1O2`, the activity, negative = inhibition was -11% [at 11.4 µM].
Take `CCc1cc2c(NCCO)ncnc2s1`: the AC50 is 6.31 µM (active).
As to `Cn1c(N)c(N=Nc2ccc(S(N)(=O)=O)cc2)c(=O)n(C)c1=O`, the activity, negative = inhibition was -12.8% [at 2.29 µM].
Turning to `COc1ccc(NC(=O)c2ccc(-c3ccc(-c4noc(C)n4)cc3C)cc2)cc1N1CCN(C)CC1`, the AC50 entry is “inactive”.
Same read-out and setting: to `Cn1c(=O)c2c3c(sc2n2cnnc12)CCC3` belongs 8.91 µM (active); to `N#Cc1cccc(-c2nc3cnc(N4CCNCC4)nc3n(C3CC3)c2=O)c1`, 5.01 µM (active).
Still for that read-out and setting: to `COc1cccc(-c2ccc3ncnc(N4CCOCC4)c3c2)c1` belongs 1 µM (active); to `Cc1ccccc1NC(=O)/C(=C/c1ccccc1)c1ccccc1`, 5.01 µM (active); to `CCNc1ncc2nc(-c3cccs3)c(=O)n(CCc3ccccc3)c2n1`, 10 µM (active).
Same read-out and setting: to `O=S(=O)(NCc1cccnc1)c1ccc(Cl)nc1` belongs “inactive”.
Turning to `O=c1[nH]c(=S)[nH]nc1Cc1ccccc1`, the AC50 entry is “inactive”.
Still for that read-out and setting: to `O=C(Nc1ccccc1)OCc1cc(-c2ccc(Cl)cc2)on1` belongs 0.562 µM (active); to `COc1ccc2c(c1)c(CC(=O)OCC(=O)O)c(C)n2C(=O)c1ccc(Cl)cc1`, “inactive”; to `CC(=O)Nc1ccc(-c2nnc(SCC(=O)c3ccc4c(c3)Cc3ccccc3-4)n2C)cc1`, 11.2 µM (active).
The same measure, in the same setting: to `Nc1c2ccccc2nc2c(O)cccc12` belongs 6.31 µM (active); to `COc1ccccc1CN1CCC2(CC1)CCN(C(=O)c1c(C)noc1C)CC2`, “inactive”.
On to `CC(=O)c1c(O)cc(=O)n(-c2ccccc2)c1-c1ccc(C)cc1`, for which the AC50 entry was “inactive”.
Same read-out and setting: to `O=C(O)CCCCCNC(=O)c1ccccc1Br` belongs “inactive”; to `COc1cccc(Cn2c(=O)c(-c3cn(C)c4ccccc34)nc3cncnc32)c1`, 1 µM (active).
Turning to `O=C(Nc1nnc(COc2ccc(Cl)cc2)s1)c1ccc([N+](=O)[O-])cc1`, the AC50 result is “inactive”.
The same measure, in the same setting: to `Cc1cccc(N/C(=N\S(=O)(=O)c2ccccc2)C(F)(F)F)c1` belongs 14.1 µM (active).
As for `CN(C)CCNc1ncnc2c1sc1nc(N3CCOCC3)c3c(c12)CC(C)(C)SC3`, the AC50 entry was “inactive”.
As to `N#Cc1cc(N)ccc1Sc1ccc(Cl)cc1`, the AC50 was 1.78 µM (active).
As to `CCCCN(C(=O)Nc1ccc(OCC)cc1)C1CCN(C(C)=O)CC1`, the AC50 entry is “inactive”.
For `Cn1c(Sc2ccc(-c3cccnc3)n2C)ccc1-c1cccnc1`, the AC50 is 0.398 µM (active).
The same measure, in the same setting: to `COC(=O)c1cn(NC(=O)c2ccc(F)cc2)c(=O)c2ccccc12` belongs “inactive”; to `C/C(=N\N1CCN(C2c3ccccc3-c3ccccc32)CC1)c1ccncc1`, 8.91 µM (active).
Take `COc1ccc(OC)c2c(=S)c3ccccc3[nH]c12`: the AC50 is 0.0631 µM (active).
For `CN(C)C(=O)c1ccc(-c2nccc(NCc3cccs3)n2)cc1`, the AC50 was 15.8 µM (active).
Still for that read-out and setting: to `COc1ccc(C(=O)Nc2cccc(OC(=O)c3ccc(C)c(C)c3)c2)cc1` belongs 14.1 µM (active).
Same read-out and setting: to `CC(C)(C)C(=O)Nc1cccc(-c2nc3ccccc3c(=O)o2)c1` belongs 11.2 µM (active).
For `O=c1cc(CF)[nH]c(=S)[nH]1`, the activity, negative = inhibition is -23.3% [at 11.4 µM].
Consider `Clc1ccc2c(NC3CCC(N4CCCCC4)CC3)ccnc2c1` (stereo not given), for which the activity, negative = inhibition is -15.7% [at 2.29 µM].
For `O=C1NCCc2c1[nH]c1ccccc21`, the AC50 was 2.82 µM (active).
Turning to `CC1(C)O[C@H]2O[C@@H]([C@H](O)CON3C(=O)c4ccccc4C3=O)[C@H](O)[C@H]2O1`, the activity, negative = inhibition was -10.7% [at 11.4 µM].
On to `c1ccc2c(-n3ccnc3)nc(-c3ccoc3)nc2c1`, for which the concentration at half-maximal activity (AC50) is 0.501 µM (active).
With `Cc1ccc(-c2nc(-c3nccc4ccccc34)oc2-c2ccccc2)cc1`, the AC50 was 2.51 µM (active).
With `CN(C)c1ccc(N=Cc2nc(-c3ccccc3)oc2O)cc1`, the AC50 was 0.398 µM (active).
As to `FC(F)(F)c1nnc2c(Sc3ccccc3)nc3ccc(Cl)cc3n12`, the AC50 was 0.708 µM (active).
Still for that read-out and setting: to `Nc1ccc(C(=O)N/N=C/c2ccccc2)cc1` belongs 25.1 µM (active); to `C=CCN1C(=CCO)[C@H]2C[C@H]3[C@@H]1CC[C@@]31c3ccccc3N3C=C4[C@@H]5N(/C=C/2[C@H]31)c1ccccc1[C@]51CC[C@H]2[C@H]1C[C@@H]4/C(=C/CO)N2CC=C`, “inactive”.
Take `COc1cc(NCCC(=O)O)c2ncccc2c1`: the activity, negative = inhibition is -18.1% [at 11.4 µM].
For the molecule `Cc1cc(NC(=O)Nc2ccc(F)cc2)no1`, the AC50 was 10 µM (active).
Turning to `c1ccc(CNc2nc(-c3ccc4c(c3)OCO4)nc3ccccc23)cc1`, the AC50 is 0.501 µM (active).
Same read-out and setting: to `O=C(NCc1ccccc1)c1ccc2c(c1)C(=O)N(CC1CCCO1)C2=O` (stereo not given) belongs “inactive”; to `COC(Cc1nnc(SC)n1-c1ccc(Cl)cc1)OC`, “inactive”.
As to `COc1ccc(Oc2ncc3nc(-c4cc(F)cc(F)c4)c(=O)n(C)c3n2)cc1`, the AC50 was 3.16 µM (active).
With `Nc1nc(SCc2ccccc2Cl)cc(C(=O)O)n1`, the activity, negative = inhibition was 6.21% [at 2.29 µM].
With `C[C@@]1(CCOCc2ccccc2)NC(=O)NC1=O`, the activity, negative = inhibition is -13.5% [at 11.4 µM].

These data come from PubChem BioAssay AID1851 (National Center for Advancing Translational Sciences (NCATS), 2009).
